Screening results as filed in PubChem.
Rows were chosen to be rich in hits. Some 3.3% of all compounds tested hit in one or more screens of this group.
PI4K2A block = qHTS for small molecular inhibitors of PI4K2A; Phosphatidylinositol 4-kinase type 2-alpha (Homo sapiens), Q9BTU6; purified PI4K2A, ADP-Glo luminescence, 1 h; active compounds read low; activity change, negative = inhibition, % at 76.9 µM; 420,000 compounds, 0.13% hits; AID 1346378, 2018; in the data active = activity change below about -50%; inconclusive = mostly about -30% to -49%;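 note: -100% = wells without enzyme as full effect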
Target sequence (Q9BTU6 whole entry, looked up): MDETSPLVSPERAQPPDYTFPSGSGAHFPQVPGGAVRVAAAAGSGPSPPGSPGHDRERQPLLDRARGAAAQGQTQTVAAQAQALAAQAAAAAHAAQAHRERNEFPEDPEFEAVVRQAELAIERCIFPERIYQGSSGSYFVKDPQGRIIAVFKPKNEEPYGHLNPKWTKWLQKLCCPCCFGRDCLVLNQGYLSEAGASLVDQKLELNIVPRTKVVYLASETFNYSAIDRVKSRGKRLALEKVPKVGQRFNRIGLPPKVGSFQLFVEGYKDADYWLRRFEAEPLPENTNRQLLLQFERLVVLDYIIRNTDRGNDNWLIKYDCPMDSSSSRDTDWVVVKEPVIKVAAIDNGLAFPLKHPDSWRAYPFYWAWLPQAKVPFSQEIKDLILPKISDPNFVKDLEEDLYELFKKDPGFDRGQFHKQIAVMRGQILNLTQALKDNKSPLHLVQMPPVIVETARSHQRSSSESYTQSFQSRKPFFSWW
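ADP-Glo luminescence measured ADP generated by PI4K2A enzyme (4 ug/mL before mixing) with 1.2 mM PI substrate (pre-mix) and 300 microM ATP (pre-mix). Tris pH7.5 buffer with MgCl2, Triton X-100; 1 h reaction at ambient temperature.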
DRD3 antagonist = qHTS of D3 Dopamine Receptor Antagonist: qHTS; D(3) dopamine receptor (Homo sapiens), P35462; D3R cells, DiscoveRx beta-arrestin luminescence, antagonist mode; active compounds read low; max response, negative = inhibition, %; 360,000 compounds, 2.5% hits; in the data active = max response below about -50%; inconclusive = no clear call, values can overlap the other calls; note: % is set by controls: 0 for no effect and ±100 for the full control effect
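Cells plated overnight at 1500 cells/well, then exposed to library compounds with dopamine controls for 90 minutes at 37 degrees C. DiscoveRx reagent added for 30–60 minutes at room temperature; luminescence read, quantitative HTS format.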
D3 ag = qHTS of D3 Dopamine Receptor Agonist: qHTS; D(3) dopamine receptor (Homo sapiens), P35462; D3R DiscoveRx beta-arrestin cells, luminescence, 90 min; max activation, %; 410,000 compounds, 0.58% hits; AID 652048, 2013; in the data active = max activation above about 30%; note: 0% is about no effect
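Agonist-mode cell screen: cells plated at 1500/well and incubated overnight at 37 °C, then exposed to library compounds for 90 min at 37 °C. Detection reagent was added for 30–60 min at room temperature, and luminescence was read.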
PI5P4Ka inh = qHTS for Inhibitors of phosphatidylinositol 5-phosphate 4-kinase (PI5P4K). PI5P4Kalpha enzyme, ADP-Glo luminescence, 60 min; active compounds read low. Phosphatidylinositol 5-phosphate 4-kinase type-2 alpha (Homo sapiens), P48426. AID 652105, 2013. 330,000 compounds, 1.2% hits. max response, %; active = max response of -50% or lower; inconclusive = between -30% and -50%; inactive = -30% or higher; note: value at the top dose of about 77 µM; % is set by controls: 0 for no effect and ±100 for the full control effect
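PI5P4Kalpha ADP-Glo assay; 5 microM ATP final; 60 min RT reaction; HEPES pH 7.4/EGTA/CHAPS, 5% DMSO; controls lacking substrate or enzyme; luminescent end-point.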
LDHA inh = qHTS assay for inhibitors of human lactate dehydrogenase. L-lactate dehydrogenase A chain (Homo sapiens), P00338. AID 1347041, 2019. purified LDHA, NADH/diaphorase-resazurin fluorescence; active compounds read low. activity change, % (values are at about 110 or 230 µM). 480,000 compounds, 0.15% hits; in the data active = activity change below about -30%; inconclusive = mostly about -25% to -30%;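 note: plate controls were DMSO wells for no effect and wells without enzyme for full effect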
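Resorufin fluorescence (ex540/em590), read at 0 and 20 min after diaphorase/resazurin addition, reports the NADH left after a 5 min room-temperature reaction of 2 nM human LDH5 with 0.06 mM NADH and 0.2 mM pyruvate.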
Starred values were filed as active, the others as inactive; ? = inconclusive; . = not tested or not shown.

SMILES	PI4K2A block	DRD3 antagonist	D3 ag	PI5P4Ka inh	LDHA inh
COc1cc(OC)nc(Nc2nc(C(N)Cc3ccc(Cl)cc3)cs2)n1 (stereo not given)	-2	-1	2	-1	-6
Cc1ccc(NC(=S)NNc2ncc(C(F)(F)F)cc2Cl)c(C)c1	1	-53*	-13	-3	-4
COc1ccc2c3n(nc2c1)CCN=C3c1ccc(Cl)cc1	2	9	11	-1	-13
COCc1nnc(NS(=O)(=O)c2ccc([N+](=O)[O-])cc2)s1	0	-58*	-3	-5	-7
N#Cc1c(-c2ccccc2)cc(-c2ccccc2)nc1SCC(=O)NCC(=O)O	5	8	0	2	-102*
Cc1sc2ncn(CC(=O)Nc3ccc(F)cc3F)c(=O)c2c1S(=O)(=O)N1CCC(C)CC1	4	.	-1	.	-6
CCc1cc(C(=O)NCC(c2ccco2)N2CCCCC2)sc1C (stereo not given)	2	-59*	-9	-9	-6
Cn1c(=O)c(-c2ccccc2)cc2ccccc21	7	4	47*	-2	-5
Nc1c(/C=C2/C=CC(=O)C(O)=C2)c(=O)nc2sc(CC(=O)N3CCCC3)nn12	0	1	3	-56*	0
Cc1c(Cl)cccc1NC(=O)CCc1c[nH]c2ccccc12	.	.	.	.	-4
C=C1C(=O)O[C@@H]2[C@H]1[C@@H](OC(=O)/C(C)=C/C)C/C(C)=C\C(=O)/C=C(\C)[C@@H]2O	-3	-52*	-35	-16	6
Cc1ccc(C)c(Oc2ncnc(N)c2[N+](=O)[O-])c1	-3	2	2	4	4
CCc1ccccc1NC(=O)N1CCN(S(C)(=O)=O)CC1	.	.	.	.	0
COc1cc2c(cc1OC)C(c1cc3cc(C)ccc3[nH]c1=O)N(C(=O)c1ccco1)CC2 (stereo not given)	-4	10	37*	3	-2
CC(C)(C)c1ccc(C(=O)C[n+]2ccccc2Cl)cc1	.	.	.	.	-52*
O=C(CCN1C(=O)/C(=C/c2cccs2)SC1=S)Nc1ccccc1O	3	10	-1	4	-9
COc1ccc(C(=O)N/C(=C/c2cccs2)c2nc3ccccc3[nH]2)cc1OC	0	19	-5	3	-3
CCOP(=O)(OCC)c1nc(-c2ccc(C)cc2)oc1NCc1ccco1	.	.	.	.	1
Cc1ccc(N/N=C(\C#N)C(N)=S)cc1C	-2	-10	-3	-51*	-11
CCCCNC(=O)CN1C(=O)CCn2nc(-c3cn(C)c4ccccc34)cc21	.	.	.	.	3
CCOC(=O)c1c(C)c(C(=O)Nc2ccc(Cl)cc2)c(C)n1CC	.	.	.	.	-3
O=C(C[n+]1ccc(C(=O)c2ccccc2)cc1)Nc1cccc([N+](=O)[O-])c1	-3	-95*	-13	-2	10
O=C1NN(c2ccccc2)C(=O)/C1=C\c1cccn1-c1ccc(Cl)c([N+](=O)[O-])c1	-12	?	-3	-63*	-2
Cc1ccc(CNC(=O)c2cc3c(s2)CS(=O)(=O)C3)cc1	8	-7	-4	-4	-3
O=C(COc1ccc2c(c1)CCC2)Nc1ccccn1	-62*	21	0	-15	-5
SMILES	PI4K2A block	DRD3 antagonist	D3 ag	PI5P4Ka inh	LDHA inh
CCc1cccc(C)c1Nc1c(-c2ccccc2)nc2cnccn12	.	.	.	.	18
C#CCOc1ccccc1CNC1CCN(Cc2ccccc2)CC1	3	-22	-5	-2	-31*
Cc1ccc(NC(=O)C(C)C)cc1NC(=O)C1(C)CC1(Cl)Cl (stereo not given)	.	.	.	.	9
CCC(=O)NC1=C(Cl)C(=O)C(NC(=O)CC)=C(Cl)C1=O	?	-62*	0	-81*	22
COC(=O)[C@]12C[C@H](CC(=O)NCc3cccc(C(F)(F)F)c3)C(=O)N(Cc3cccc4ccccc34)C1=C[C@H](C(C)(C)C)O[C@@H]2C	1	.	.	.	.
CCC(=O)Oc1ccc2cc(-c3nc(-c4ccccc4C)no3)c(=O)oc2c1	.	.	.	.	-1
Cc1ccc2nc(SCC(=O)OCc3ccccc3)nc(=O)n2c1	-4	-55*	-1	2	4
O=C(NCCN1CCN(c2ccccc2)CC1)Nc1cccc(Br)c1	-2	-75*	10	-9	-1
COc1ccc(NC(=O)c2sc(-n3[nH]c(C)c(CCC(C)C)c3=O)nc2C)cc1	.	.	.	.	0
CC(C)c1[nH]nc2c1C1(CCN(Cc3ccccc3)CC1)C(C#N)=C(N)O2	-4	-92*	1	.	11
COc1ccc(C(CNC(=O)c2cccc(S(=O)(=O)N3CCCCC3)c2)N2CCCC2)cc1 (stereo not given)	-2	-51*	-12	-3	-5
CC1CC(C)CN(CCCNC(=O)C2CCC(=O)N2C2CCCC2)C1 (stereo not given)	10	?	0	.	-2
Cc1cccc(CN2CCN(C(=O)c3ccccc3F)CC2)c1	4	-78*	0	-2	-15
O=c1c(C/C=C/c2ccccc2)c(O)nc2n1CCCS2	5	-14	-4	-24	-4
O=C(NCc1ccc(CN2CCCC2)cc1)c1cccc(Br)c1	.	.	.	.	2
Cc1cccc(Nc2nnc(SCC(=O)c3ccc(Br)s3)s2)c1	.	.	.	.	-10
Cc1occc(=O)c1O	5	-53*	1	-2	4
O=C(NCCOc1ccccc1)c1cc(C(=O)NCCOc2ccccc2)cc([N+](=O)[O-])c1	-2	8	-10	-1	-45*
COc1ccc(C2=NOC(C(=O)NCC(C)C)C2)cc1 (stereo not given)	6	-90*	-2	.	-10
COc1ccc(-c2c(C)c3ccc(OC(=O)C(C)C)cc3oc2=O)cc1OC	.	.	.	.	12
S=C(NCCCN1CCOCC1)N(Cc1ccccc1)Cc1ccccc1	7	-93*	-2	-4	-3
O=[N+]([O-])c1ccc(S(=O)(=O)NCC(c2cccnc2)N2CCc3ccccc3C2)cc1 (stereo not given)	-2	3	-4	-6	-5
